Test [1] concerns the target human CYP2C9, CYP2C9 (gene 1559) (UniProt P11712). Nature of the test: NVS_ADME_hCYP2C9: NovaScreen (NVS) CYP450-related Enzyme Activity (ADME) Assay for human CYP2C9 (AID 2283108). In outline:
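Cell-free assay of recombinant human CYP2C9 produced in Sf9 cells, with enzyme activity read by fluorescence intensity 0.75 h after compound addition. Loss of signal versus an acetonitrile negative control indicates inhibition. Primary screen used 10 uM in duplicate; actives were retested in concentration series.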

In test [2] the target is Cytochrome P450 2C19 (Homo sapiens) (UniProt P33261). The test can be described thus: NVS_ADME_hCYP2C19: NovaScreen (NVS) CYP450-related Enzyme Activity (ADME) Assay for human CYP2C19 (AID 2283113).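 Also: potency for inhibition seen as loss of fluorescent signal.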 In outline:
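Fluorescence intensity was measured 1 hour after chemicals were added to insect-cell-derived recombinant CYP2C19 with fluorogenic substrate. Decreased signal versus acetonitrile control was taken as reduced enzyme activity; initial testing used 10 uM in duplicate.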

In test [3] the target is rat CYP2A2, Cyp2a2 (gene 24895) (UniProt P15149). Nature of the test: NVS_ADME_rCYP2A2: NovaScreen (NVS) CYP450-related Enzyme Activity (ADME) Assay for rat CYP2A2 (AID 2283116). The essentials: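 Cell-free recombinant rat CYP2A2 activity with fluorogenic substrate, fluorescence read 0.2 h after dosing. Chemicals screened at 10 uM in duplicate, hits then run in concentration-response up to 20 uM; signal loss versus acetonitrile baseline.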
Chain of rat CYP2A2, Cyp2a2 (gene 24895) (P15149 whole entry, looked up): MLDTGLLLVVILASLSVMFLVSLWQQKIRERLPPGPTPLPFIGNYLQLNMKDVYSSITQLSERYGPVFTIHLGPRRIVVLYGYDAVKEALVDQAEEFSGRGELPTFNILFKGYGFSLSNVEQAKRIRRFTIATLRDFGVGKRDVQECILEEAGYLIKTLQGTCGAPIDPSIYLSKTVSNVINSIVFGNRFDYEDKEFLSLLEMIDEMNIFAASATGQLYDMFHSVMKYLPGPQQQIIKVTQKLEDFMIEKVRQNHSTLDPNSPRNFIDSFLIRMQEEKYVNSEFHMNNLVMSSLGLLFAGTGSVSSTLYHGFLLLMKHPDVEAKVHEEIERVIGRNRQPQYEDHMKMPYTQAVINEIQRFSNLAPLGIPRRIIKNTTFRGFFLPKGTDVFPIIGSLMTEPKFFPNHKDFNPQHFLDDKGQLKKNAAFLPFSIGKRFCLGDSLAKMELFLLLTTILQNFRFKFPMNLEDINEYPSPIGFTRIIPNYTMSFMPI

The target in test [4] is human AKT serine/threonine Kinase 1 (AKT1), AKT1 (gene 207) (UniProt P31749). Nature of the test: NVS_ENZ_hAKT1: NovaScreen (NVS) Enzymatic Assay for human AKT serine/threonine Kinase 1 (AKT1) (AID 2283138). In outline:
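Signal loss relative to DMSO, measured by fluorescence after electrophoretic separation of substrate and product, indicates inhibition of recombinant enzyme. Readings at 1 h; screening at 25 uM, follow-up curves up to 50 uM.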

In test [5] the target is human Beta-secretase (BACE), BACE1 (gene 23621) (UniProt P56817). Nature of the test: NVS_ENZ_hBACE: NovaScreen (NVS) Enzymatic Assay for human Beta-secretase (BACE) (AID 2283140).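 Also: hits are inhibitors that reduce fluorescent substrate signal versus DMSO.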 In outline:
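Recombinant BACE1 (SF9 extract) incubated with compound and fluorescent substrate, 1 h. Plates carried positive and DMSO negative controls. Initial single dose 25 uM, duplicate; confirmation by concentration series.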

Test [6] addresses human Caspase 8 (CASP8), CASP8 (gene 841) (UniProt Q14790). The test can be described thus: NVS_ENZ_hCASP8: NovaScreen (NVS) Enzymatic Assay for human Caspase 8 (CASP8) (AID 2283146). In outline: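 E. coli-expressed enzyme was used in a cell-free fluorogenic substrate assay read 1 h after dosing. Loss of signal was scored relative to DMSO, and the primary screen was run in duplicate at 25 uM.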

Test [7] has as its target human Dual Specificity Protein Phosphatase 3 (DUSP3), DUSP3 (gene 1845) (UniProt P51452). Nature of the test: NVS_ENZ_hDUSP3: NovaScreen (NVS) Enzymatic Assay for human Dual Specificity Protein Phosphatase 3 (DUSP3) (AID 2283152). The essentials: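 Cell-free assay with recombinant human DUSP3 and fluorogenic substrate, read by fluorescence intensity. Primary screen ran duplicate at 25 uM; actives followed up in concentration series; loss of signal versus DMSO scored.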

The next test deals with CDK2 (gene 1017) (UniProt P24941). The test can be described thus: NVS_ENZ_hCDK2: NovaScreen (NVS) Enzymatic Assay for human Cyclin-Cependent Kinase 2 (CDK2) (AID 2283144). In outline:
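Cell-free recombinant human CDK2 with fluorescent substrate, product separated by electrophoretic mobility shift; 1 hr read. Primary screen at 25 uM in duplicate, actives retested in concentration-response up to 50 uM; loss of signal versus DMSO.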

The target of test [8] is human Casein Kinase 1-delta (CK1D), CSNK1D (gene 1453) (UniProt P48730). Nature of the test: NVS_ENZ_hCK1D: NovaScreen (NVS) Enzymatic Assay for human Casein Kinase 1-delta (CK1D) (AID 2283148). In outline:
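Recombinant human CK1-delta, cell-free; fluorescent substrate with electrophoretic mobility-shift separation of product, read 1 h after dosing. Single 25 uM duplicate screen, then concentration-response up to 50 uM; loss of signal vs DMSO.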

Test [9] addresses human Colony Stimulating Factor 1 Receptor (CSF1R), CSF1R (gene 1436) (UniProt P07333). Nature of the test: NVS_ENZ_hCSF1R: NovaScreen (NVS) Enzymatic Assay for human Colony Stimulating Factor 1 Receptor (CSF1R) (AID 2283150). In outline: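 Cell-free recombinant human CSF1R kinase with fluorescent substrate, product separated by electrophoretic mobility shift; read 1 h after dosing. Primary screen at 25 uM in duplicate, actives then in concentration-response up to 50 uM, relative to DMSO.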

The target of test [10] is human Caspase 5 (CASP5), CASP5 (gene 838) (UniProt P51878). The test can be described thus: NVS_ENZ_hCASP5: NovaScreen (NVS) Enzymatic Assay for human Caspase 5 (CASP5) (AID 2283137). In outline: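 Cell-free protease assay with bacterially expressed CASP5 and a fluorescent substrate, measured at 2 h. Values fitted relative to DMSO as baseline, from concentration-response series topping at 50 uM.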
Chain of human Caspase 5 (CASP5), CASP5 (gene 838) (P51878 whole entry, looked up): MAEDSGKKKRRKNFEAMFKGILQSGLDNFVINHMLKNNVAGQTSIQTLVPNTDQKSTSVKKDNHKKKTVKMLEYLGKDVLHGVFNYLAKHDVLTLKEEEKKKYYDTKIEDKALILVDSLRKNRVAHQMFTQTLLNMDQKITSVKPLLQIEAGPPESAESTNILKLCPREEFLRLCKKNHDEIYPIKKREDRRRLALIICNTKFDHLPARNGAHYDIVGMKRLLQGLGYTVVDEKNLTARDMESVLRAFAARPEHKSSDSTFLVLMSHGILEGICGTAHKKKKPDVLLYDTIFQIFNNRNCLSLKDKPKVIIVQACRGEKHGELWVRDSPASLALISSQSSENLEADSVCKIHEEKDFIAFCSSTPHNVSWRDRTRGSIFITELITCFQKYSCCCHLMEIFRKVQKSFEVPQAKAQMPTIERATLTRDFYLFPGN

Test [11] concerns the target human Caspase 4 (CASP4), CASP4 (gene 837) (UniProt P49662). The test can be described thus: NVS_ENZ_hCASP4: NovaScreen (NVS) Enzymatic Assay for human Caspase 4 (CASP4) (AID 2283143). The essentials: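 The cell-free assay used E. coli-expressed enzyme with a fluorogenic substrate, read 2 h after dosing. Signal loss was scored versus DMSO. Screening was in duplicate at 25 uM, then singleton concentration-response up to 50 uM.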

This passage reports outcome and AC50 results from PubChem BioAssay (EPA / NIEHS).

Several values for one entry are separate records, joined by “and”; a condition that tells them apart may be missing. Equal entries are not always repeated. Inconclusive results are not listed. Activity calls are given as the source filed them. The calls were made as follows: active = hit-call score of the fitted dose curve at least 0.9, where 1 is the maximum; inconclusive = response in the unintended direction; inactive = score below 0.9.

Chain of human Beta-secretase (BACE), BACE1 (gene 23621) (P56817 whole entry, looked up): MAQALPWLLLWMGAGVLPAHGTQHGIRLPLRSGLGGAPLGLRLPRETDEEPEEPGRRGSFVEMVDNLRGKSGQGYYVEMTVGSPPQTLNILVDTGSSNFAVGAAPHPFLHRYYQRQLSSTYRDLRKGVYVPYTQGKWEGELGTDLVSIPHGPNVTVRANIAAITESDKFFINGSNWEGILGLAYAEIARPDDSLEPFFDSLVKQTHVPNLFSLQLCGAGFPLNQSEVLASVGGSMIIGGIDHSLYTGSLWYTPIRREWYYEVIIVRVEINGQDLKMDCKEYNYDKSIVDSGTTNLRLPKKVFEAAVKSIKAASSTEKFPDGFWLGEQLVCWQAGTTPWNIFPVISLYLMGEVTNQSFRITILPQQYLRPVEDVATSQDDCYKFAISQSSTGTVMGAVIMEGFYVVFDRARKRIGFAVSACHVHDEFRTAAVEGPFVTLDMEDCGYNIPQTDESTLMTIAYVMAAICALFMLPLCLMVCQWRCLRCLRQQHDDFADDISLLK
Chain of human Dual Specificity Protein Phosphatase 3 (DUSP3), DUSP3 (gene 1845) (P51452 whole entry, looked up): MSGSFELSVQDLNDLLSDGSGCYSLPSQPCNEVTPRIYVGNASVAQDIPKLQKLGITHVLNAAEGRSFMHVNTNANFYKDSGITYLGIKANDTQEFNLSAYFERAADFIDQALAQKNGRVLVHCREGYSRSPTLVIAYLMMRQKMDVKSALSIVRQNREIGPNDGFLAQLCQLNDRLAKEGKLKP
Chain of human CYP2C9, CYP2C9 (gene 1559) (P11712 whole entry, looked up): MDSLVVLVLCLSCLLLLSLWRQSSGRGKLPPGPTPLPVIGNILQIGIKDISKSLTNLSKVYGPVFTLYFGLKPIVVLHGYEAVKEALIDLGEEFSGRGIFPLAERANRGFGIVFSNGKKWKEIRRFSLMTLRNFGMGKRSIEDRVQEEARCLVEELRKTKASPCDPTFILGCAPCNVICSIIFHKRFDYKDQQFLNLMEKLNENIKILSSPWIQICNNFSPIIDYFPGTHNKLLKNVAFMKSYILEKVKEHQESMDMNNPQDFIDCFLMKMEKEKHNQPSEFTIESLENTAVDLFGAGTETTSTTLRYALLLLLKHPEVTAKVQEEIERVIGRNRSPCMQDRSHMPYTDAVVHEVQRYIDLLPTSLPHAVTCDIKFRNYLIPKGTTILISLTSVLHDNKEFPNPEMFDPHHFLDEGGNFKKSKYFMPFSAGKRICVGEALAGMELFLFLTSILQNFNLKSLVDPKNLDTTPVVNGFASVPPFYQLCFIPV
Chain of human AKT serine/threonine Kinase 1 (AKT1), AKT1 (gene 207) (P31749 whole entry, looked up): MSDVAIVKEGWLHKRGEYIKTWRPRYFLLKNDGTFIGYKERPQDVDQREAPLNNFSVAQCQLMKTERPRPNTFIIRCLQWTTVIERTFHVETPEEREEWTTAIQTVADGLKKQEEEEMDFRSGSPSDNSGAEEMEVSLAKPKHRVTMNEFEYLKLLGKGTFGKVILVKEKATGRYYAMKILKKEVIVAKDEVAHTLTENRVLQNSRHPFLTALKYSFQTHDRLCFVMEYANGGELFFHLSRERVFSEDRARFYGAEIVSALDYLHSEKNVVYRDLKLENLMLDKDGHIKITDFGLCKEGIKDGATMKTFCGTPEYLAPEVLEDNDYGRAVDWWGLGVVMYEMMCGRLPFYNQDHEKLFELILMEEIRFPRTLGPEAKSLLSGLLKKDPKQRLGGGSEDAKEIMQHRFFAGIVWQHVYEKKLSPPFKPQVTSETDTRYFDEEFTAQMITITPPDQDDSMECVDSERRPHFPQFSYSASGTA
Chain of human Caspase 8 (CASP8), CASP8 (gene 841) (Q14790 whole entry, looked up): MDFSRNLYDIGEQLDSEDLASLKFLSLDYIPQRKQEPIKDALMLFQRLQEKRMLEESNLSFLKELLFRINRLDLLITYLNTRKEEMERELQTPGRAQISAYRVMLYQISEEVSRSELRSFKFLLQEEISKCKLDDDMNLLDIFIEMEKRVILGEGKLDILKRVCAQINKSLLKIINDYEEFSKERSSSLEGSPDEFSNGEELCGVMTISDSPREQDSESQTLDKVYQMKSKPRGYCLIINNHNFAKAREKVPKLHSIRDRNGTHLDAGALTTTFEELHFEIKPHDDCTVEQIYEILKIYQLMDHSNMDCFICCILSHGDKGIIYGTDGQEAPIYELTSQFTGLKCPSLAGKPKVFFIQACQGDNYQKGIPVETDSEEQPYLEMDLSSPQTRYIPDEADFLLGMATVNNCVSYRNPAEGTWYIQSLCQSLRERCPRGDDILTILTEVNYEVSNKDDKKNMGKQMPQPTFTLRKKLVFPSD
Chain of human Caspase 4 (CASP4), CASP4 (gene 837) (P49662 whole entry, looked up): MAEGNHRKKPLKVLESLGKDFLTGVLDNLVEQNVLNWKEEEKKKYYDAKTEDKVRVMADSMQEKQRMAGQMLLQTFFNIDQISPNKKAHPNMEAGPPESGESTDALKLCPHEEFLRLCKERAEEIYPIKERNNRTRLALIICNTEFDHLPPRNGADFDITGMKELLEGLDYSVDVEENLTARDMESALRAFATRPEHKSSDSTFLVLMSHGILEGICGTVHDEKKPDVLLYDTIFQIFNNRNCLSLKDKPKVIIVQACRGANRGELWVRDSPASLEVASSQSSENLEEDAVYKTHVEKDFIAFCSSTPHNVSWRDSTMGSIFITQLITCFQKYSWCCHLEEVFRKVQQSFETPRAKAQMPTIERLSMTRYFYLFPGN
Chain of human Colony Stimulating Factor 1 Receptor (CSF1R), CSF1R (gene 1436) (P07333 whole entry, looked up): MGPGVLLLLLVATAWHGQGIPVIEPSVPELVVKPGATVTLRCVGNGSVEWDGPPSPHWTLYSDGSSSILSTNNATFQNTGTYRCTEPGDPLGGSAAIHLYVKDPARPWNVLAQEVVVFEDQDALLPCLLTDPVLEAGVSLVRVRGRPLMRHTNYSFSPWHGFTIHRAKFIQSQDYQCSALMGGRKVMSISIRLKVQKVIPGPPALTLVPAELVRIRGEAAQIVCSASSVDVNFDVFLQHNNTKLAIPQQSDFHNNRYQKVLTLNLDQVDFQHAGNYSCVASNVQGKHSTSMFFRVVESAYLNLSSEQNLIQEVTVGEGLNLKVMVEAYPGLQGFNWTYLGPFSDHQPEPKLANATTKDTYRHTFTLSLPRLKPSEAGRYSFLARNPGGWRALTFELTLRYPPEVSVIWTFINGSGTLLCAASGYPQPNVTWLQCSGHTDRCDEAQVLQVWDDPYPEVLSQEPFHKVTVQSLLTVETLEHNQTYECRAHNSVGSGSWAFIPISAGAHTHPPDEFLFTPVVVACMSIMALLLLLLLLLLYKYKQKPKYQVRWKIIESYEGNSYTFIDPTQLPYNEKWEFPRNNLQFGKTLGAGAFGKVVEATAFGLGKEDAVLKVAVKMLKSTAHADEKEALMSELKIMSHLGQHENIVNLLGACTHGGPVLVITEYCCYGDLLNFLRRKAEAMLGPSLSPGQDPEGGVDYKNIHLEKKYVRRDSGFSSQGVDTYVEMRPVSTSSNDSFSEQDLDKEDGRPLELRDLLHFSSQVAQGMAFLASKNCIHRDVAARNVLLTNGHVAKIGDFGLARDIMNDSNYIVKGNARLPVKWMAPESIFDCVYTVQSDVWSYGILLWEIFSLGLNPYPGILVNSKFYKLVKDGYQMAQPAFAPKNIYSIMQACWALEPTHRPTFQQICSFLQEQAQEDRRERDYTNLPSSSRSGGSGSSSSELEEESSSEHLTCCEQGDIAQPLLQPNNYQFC
Chain of human Casein Kinase 1-delta (CK1D), CSNK1D (gene 1453) (P48730 whole entry, looked up): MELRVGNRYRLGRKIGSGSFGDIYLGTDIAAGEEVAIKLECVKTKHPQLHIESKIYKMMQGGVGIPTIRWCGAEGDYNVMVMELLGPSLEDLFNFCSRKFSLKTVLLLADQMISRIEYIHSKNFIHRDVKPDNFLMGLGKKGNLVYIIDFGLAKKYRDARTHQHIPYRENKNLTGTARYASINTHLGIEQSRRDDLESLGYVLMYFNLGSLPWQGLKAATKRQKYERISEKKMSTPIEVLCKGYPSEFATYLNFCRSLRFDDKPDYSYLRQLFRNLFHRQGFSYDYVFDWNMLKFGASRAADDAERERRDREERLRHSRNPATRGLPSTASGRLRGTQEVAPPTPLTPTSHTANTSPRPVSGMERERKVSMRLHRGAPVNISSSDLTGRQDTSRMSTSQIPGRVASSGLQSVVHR

As for `CCCCOC(=O)CC(CC(=O)OCCCC)(OC(C)=O)C(=O)OCCCC`, the compound was called inactive in [1] and in test [3]. In addition, in test [2], the AC50 was 3.7 µM (active) and 9.42 µM (active).
`CO[C@H]1/C=C/O[C@@]2(C)Oc3c(C)c(O)c4c(O)c(c(/C=N/N5CCN(C)CC5)c(O)c4c3C2=O)NC(=O)/C(C)=C\C=C\[C@H](C)[C@H](O)[C@@H](C)[C@@H](O)[C@@H](C)[C@H](OC(C)=O)[C@@H]1C`: the concentration at half-maximal activity (AC50) in test [2] is 10.7 µM (active); in test [4], 25.1 µM (active); in [6] it was 6.48 µM (active); in test [7] it was 7.6 µM (active). Besides, the compound was called inactive in test [5].
Consider `c1ccc(C[n+]2cccc3ccccc32)cc1`, for which, in [2], the AC50 was 4.78 µM (active).
Turning to `COc1ccc2cc(S(=O)(=O)N[C@H](CC(=O)N[C@H](Cc3ccc(CN4[C@H](C)CCC[C@@H]4C)cc3)C(=O)N(C)C(C)C)c3ccc4c(c3)OCO4)ccc2c1`, the AC50 is 5.3 µM (active) in [2] and 3.86 µM (active) in test [7]. Also, in test [5], the compound was classed as inactive.
In the case of `COc1cc(C(=O)NC2CCN(C)CC2)ccc1Nc1ncc2c(n1)N(C1CCCC1)CC(F)(F)C(=O)N2C`, the AC50 in test [1] was 6.56 µM (active); in [2] it was 7.11 µM (active); in test [8], 18.1 µM (active); in test [9], 11.2 µM (active). For the same compound, the compound was classed as inactive (in [5]; in the test with CDK2 (gene 1017)).
Regarding `CCN(Cc1cccnc1)C(=O)c1cccc(Cl)c1[C@]1(C)C(=O)N(Cc2ccc(OC)cc2OC)c2ccc(Cl)cc21`, the AC50 is 2.28 µM (active) in test [1], 1.01 µM (active) in test [2] and 14.1 µM (active) in test [7]. The outcome in test [10] and in test [11] was inactive.
Regarding `Clc1ccccc1C(c1ccccc1)(c1ccccc1)n1ccnc1`, the AC50 in [1] was 0.585 µM (active); in test [2], 1.1 µM (active).
Regarding `CC(C)(C)c1cc(/C=C2\SC(N)=NC2=O)cc(C(C)(C)C)c1O`, the AC50 in [2] was 1.16 µM (active).

One may read the AC50 as the midpoint of the concentration-response curve, whichever way the signal moves.
